Source: PubChem BioAssay AID1159580 (chemical genetic matrix, 2015)
Out of some 5,500 compounds screened, about 2,000 (36%) were called active. Roughly 18% stayed inconclusive and do not appear here. Cut-off read from the data, not from the text of the source: active = normalized growth mostly below about 0.91 (no sharp cut-off); inconclusive = no clear call, values can overlap the other calls; inactive = mostly above about 0.92. The list shows a part of the results.

Assay: chemical genetic growth profiling, strain panel (AID 1159580);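 note: tested at 20 µM; growth read once vehicle control cultures reached saturation at 30 °C; 1 = growth at the plate median or of vehicle wells; lower values mean less growth of the strain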
Settings: S. cerevisiae deletion strains, growth OD

Measured: normalized growth

CC1(C)CCC2=C(O1)c1ccccc1C(=O)C2=O
active: locus YAL013W, strain DEP1, stronger effect = lower value 0.879 | locus YCL061C, strain MRC1 (second series), stronger effect = lower value 0.876 | locus YDR150W, strain NUM1, stronger effect = lower value 0.857 | locus YDR363W, strain ESC2, stronger effect = lower value 0.706 | locus YPL055C, strain LGE1, stronger effect = lower value 0.769 | locus YPL241C, strain CIN2, stronger effect = lower value 0.861
inactive: locus YAL040C, strain CLN3, stronger effect = lower value 1.02 | locus YER002W, strain NOP16, stronger effect = lower value 1 | locus YGR078C, strain PAC10, stronger effect = lower value 0.977 | locus YMR263W, strain SAP30, stronger effect = lower value 0.956 | locus YNL175C, strain NOP13, stronger effect = lower value 0.973 | locus YNL197C, strain WHI3, stronger effect = lower value 0.926 | locus YNL224C, strain SQS1, stronger effect = lower value 1 | locus YOR083W, strain WHI5 (second series), stronger effect = lower value 0.938

C=C(NC(=O)C(=C)NC(=O)c1csc(C2=NC3c4csc(n4)C4NC(=O)c5csc(n5)C(C(C)(O)C(C)O)NC(=O)C5CSC(=N5)C(=CC)NC(=O)C(C(C)O)NC(=O)c5csc(n5)C3(CC2)NC(=O)C(C)NC(=O)C(=C)NC(=O)C(C)NC(=O)C(C(C)CC)NC2C=Cc3c(C(C)O)cc(nc3C2O)C(=O)OC4C)n1)C(N)=O (centres undefined)
inactive: locus YAL021C, strain ccr4, stronger effect = lower value 1.01 | locus YAL026C, strain drs2, stronger effect = lower value 1.01 | locus YAL030W, strain snc1, stronger effect = lower value 1.01 | locus YBL061C, strain skt5, stronger effect = lower value 1 | locus YBR009C, strain hhf1, stronger effect = lower value 1 | locus YBR023C, strain chs3, stronger effect = lower value 1.01 | locus YBR171W, strain sec66, stronger effect = lower value 1.02 | locus YBR231C, strain swc5, stronger effect = lower value 1.01 | locus YBR279W, strain paf1, stronger effect = lower value 0.986 | locus YCL011C, strain gbp2, stronger effect = lower value 1 | locus YCL016C, strain dcc1, stronger effect = lower value 1.02 | locus YCL061C, strain MRC1, stronger effect = lower value 1.01 | locus YCL069W, strain vba3, stronger effect = lower value 1.01 | locus YCR088W, strain abp1, stronger effect = lower value 1.02 | locus YDL005C, strain med2, stronger effect = lower value 0.993 | locus YDL040C, strain nat1, stronger effect = lower value 0.993 | locus YDR001C, strain nth1, stronger effect = lower value 1.01 | locus YDR069C, strain doa4, stronger effect = lower value 1.01 | locus YDR137W, strain rgp1, stronger effect = lower value 1.04 | locus YDR159W, strain sac3, stronger effect = lower value 1 | locus YDR195W, strain ref2 1.01 | locus YDR297W, strain sur2, stronger effect = lower value 1 | locus YDR334W, strain swr1, stronger effect = lower value 1.02 | locus YDR335W, strain msn5, stronger effect = lower value 0.991 | locus YDR392W, strain spt3, stronger effect = lower value 1.01 | locus YEL003W, strain gim4, stronger effect = lower value 1.01 | locus YEL037C, strain rad23, stronger effect = lower value 1 | locus YEL061C, strain CIN8 (second series), stronger effect = lower value 1.02 | locus YER015W, strain faa2, stronger effect = lower value 0.993 | locus YER016W, strain bim1, stronger effect = lower value 1 | locus YER111C, strain swi4, stronger effect = lower value 1.03 | locus YER155C, strain BEM2 (second series), stronger effect = lower value 1.06 | locus YFR010W, strain ubp6, stronger effect = lower value 1.01 | locus YGL167C, strain pmr1, stronger effect = lower value 1.01 | locus YGL173C, strain kem1, stronger effect = lower value 1.01 | locus YGL227W, strain vid30, stronger effect = lower value 0.989 | locus YGL240W, strain doc1, stronger effect = lower value 1.01 | locus YGL253W, strain hxk2, stronger effect = lower value 1.01 | locus YHR013C, strain ard1, stronger effect = lower value 1.03 | locus YHR027C, strain rpn1, stronger effect = lower value 1.01 | locus YHR030C, strain SLT2, stronger effect = lower value 0.979 | locus YHR079C, strain IRE1, stronger effect = lower value 0.99 | locus YHR142W, strain chs7, stronger effect = lower value 1.03 | locus YJL092W, strain hpr5, stronger effect = lower value 1.01 | locus YJL095W, strain BCK1 (second series), stronger effect = lower value 1.01 | locus YJL095W, strain BCK1, stronger effect = lower value 0.981 | locus YJL115W, strain asf1, stronger effect = lower value 1.01 | locus YJL129C, strain trk1, stronger effect = lower value 1 | locus YJL154C, strain vps35, stronger effect = lower value 1.02 | locus YJL164C, strain tpk1, stronger effect = lower value 1.01 | locus YJL166W, strain qcr8, stronger effect = lower value 1.02 | locus YJL187C, strain SWE1, stronger effect = lower value 1.01 | locus YJR066W, strain TOR1, stronger effect = lower value 0.968 | locus YKL160W, strain elf1, stronger effect = lower value 1.02 | locus YKR026C, strain gcn3, stronger effect = lower value 0.997 | locus YKR091W, strain srl3, stronger effect = lower value 0.984 | locus YLL001W, strain dnm1, stronger effect = lower value 1.02 | locus YLL026W, stronger effect = lower value 0.995 | locus YLL041C, strain sdh2, stronger effect = lower value 1.01 | locus YLR027C, strain aat2, stronger effect = lower value 0.999 | locus YLR113W, strain HOG1, stronger effect = lower value 0.987 | locus YLR221C, strain rsa3, stronger effect = lower value 0.994 | locus YLR258W, strain gsy2, stronger effect = lower value 1.02 | locus YLR262C, strain YPT6 (second series), stronger effect = lower value 1.04 | locus YLR320W, strain mms22, stronger effect = lower value 1.02 | locus YLR342W, strain FKS1, stronger effect = lower value 1.02 | locus YLR357W, strain rsc2, stronger effect = lower value 0.969 | locus YLR370C, strain arc18, stronger effect = lower value 1 | locus YLR384C, strain iki3, stronger effect = lower value 1.01 | locus YML120C, strain ndi1, stronger effect = lower value 1 | locus YMR058W, strain fet3, stronger effect = lower value 1 | locus YMR125W, strain sto1, stronger effect = lower value 1.01 | locus YMR129W, stronger effect = lower value 0.999 | locus YMR205C, strain PFK2, stronger effect = lower value 1.01 | locus YMR231W, strain pep5, stronger effect = lower value 0.983 | locus YNL071W, strain lat1, stronger effect = lower value 1.01 | locus YNL183C, strain NPR1, stronger effect = lower value 0.971 | locus YNL209W, strain ssb2, stronger effect = lower value 1 | locus YNL248C, strain rpa49, stronger effect = lower value 0.994 | locus YNL322C, strain KRE1 (second series), stronger effect = lower value 1.02 | locus YNR049C, strain mso1, stronger effect = lower value 1.01 | locus YOR001W, strain rrp6, stronger effect = lower value 1.02 | locus YOR070C, strain gyp1, stronger effect = lower value 1.01 | locus YOR080W, strain dia2, stronger effect = lower value 1.02 | locus YOR083W, strain WHI5, stronger effect = lower value 1.01 | locus YOR106W, strain vam3, stronger effect = lower value 1.03 | locus YOR231W, strain MKK1, stronger effect = lower value 0.981 | locus YOR265W, strain rbl2, stronger effect = lower value 1.02 | locus YOR270C, strain vph1, stronger effect = lower value 1 | locus YOR290C, strain snf2, stronger effect = lower value 1.01 | locus YPL051W, strain arl3, stronger effect = lower value 1.01 | locus YPL078C, strain atp4, stronger effect = lower value 1.01 | locus YPL106C, strain sse1, stronger effect = lower value 0.982 | locus YPL240C, strain hsp82, stronger effect = lower value 0.997 | locus YPL256C, strain CLN2, stronger effect = lower value 0.979
